In PubChem BioAssay AID463173 (ICCB-Longwood Screening Facility, Harvard Medical School, 2010):
Hit rate of the full screen: of about 52,000 compounds, about 1,700 (3.3%) were called active. No stated cut-off is given here; in the data, active means survival mostly below about 52% (no sharp cut-off); inactive means mostly above about 56%. Shown is part of a subset that was picked to be rich in actives.

What follows are compounds tested on Wild type (assay: S. aureus survival, RN4220 and DeltatarO strains – OD600, teichoic acid synthesis inhibitors, primary screen (AID 463173)). Conditions: S. aureus RN4220 wild type/DeltatarO growth, OD600, 18 h, stronger effect = lower value, screened at 18.75 µg/mL (by protocol).

SMILES | survival
O=C(CSc1nc2ccccc2n1CC(=O)Nc1ccc(F)cc1F)Nc1ccc(F)cc1 | 72% (inactive)
COc1ccc(OCc2nc(-c3ccc(OC)c(OC)c3)no2)cc1 | 70% (inactive)
Cc1noc(C)c1S(=O)(=O)N1CCC(C(=O)N2CCN(c3ccccc3)CC2)CC1 | 128% (inactive)
COc1ccc(Cc2nc3ccc(C(=O)NCCc4ccc(OC)c(OC)c4)cc3o2)cc1 | 68% (inactive)
Cc1cc(C)c(NC(=O)Cn2c(=O)n(CCC(=O)N3CCc4ccccc4C3)c(=O)c3ccccc32)c(C)c1 | 83% (inactive)
COc1ccc(C(=O)Nc2cccc(C(=O)OCc3cc(=O)n4nc(C5CC5)sc4n3)c2)cc1 | 111% (inactive)
CCOC(=O)c1cnc2nc(NCc3cccc(Br)c3)[nH]n2c1=O | 98% (inactive)
CCc1ccc(/C=C(/C#N)c2nc(-c3ccc(C)cc3)cs2)cc1 | -2% (active)
COc1ccc(OC)c(CNC(=O)c2ccc3c(c2)c(C)c(C)n3Cc2ccc(Cl)cc2)c1 | 82% (inactive)
COc1ccc(OC)c(NC(=O)c2cc(=O)c3c(C)cc(C)cc3o2)c1 | 87% (inactive)
CCN(CC)CCNC(=O)Cn1ncc2c([nH]c3ccccc32)c1=O | 72% (inactive)
Cc1ccc2c(c1)-c1cc(C)nn1C(c1cc(Br)ccc1O)N2 (stereo unspecified) | 131% (inactive)
Cc1cccc(-n2c(-c3ccco3)nc3c(cnn3-c3ccccc3C)c2=O)c1 | 132% (inactive)
Cc1nn(C(=O)COc2ccccc2)c(C)c1Sc1ccccc1 | 94% (inactive)
COc1ccc(-c2cc(C(=O)Nc3sc4c(c3C#N)CCCC4)no2)cc1OC | 80% (inactive)
Cc1ccc(C(=O)Nc2nc(-c3nnn(-c4cccc(Cl)c4C)c3C)ns2)cc1C | 136% (inactive)
CC1CCN(S(=O)(=O)c2ccc3c(c2)N(C)C(=O)CC(=O)N3C)CC1 | 74% (inactive)
CCc1cccc(C)c1NC(=O)CCS(=O)(=O)c1cc(Br)cc2c1N(C(=O)C1CC1)CC2 | 85% (inactive)
O=c1[nH]c2ccc(N=Cc3ccccc3C(F)(F)F)cc2[nH]1 | 116% (inactive)
CSc1cccc(NC(=O)C2CCN(S(=O)(=O)c3ccc4[nH]c(=O)ccc4c3)CC2)c1 | 101% (inactive)
CCOc1ccc(-n2c(=O)c3c(C)c(C(=O)N(C)C)sc3n(Cc3cc(C)ccc3C)c2=O)cc1 | -3% (active)
CCOc1ccc(OCC)c(NS(=O)(=O)c2c(C(=O)N3CCCCCC3)c(C)n(C)c2C)c1 | 71% (inactive)
Cc1cc(-n2c(C)nc3ccccc3c2=O)ccc1NC(=O)c1cccc([N+](=O)[O-])c1C | -2% (active)
COc1ccc(C(=O)N2CCC(C(=O)Nc3ccc(Cl)cc3)CC2)cc1 | 122% (inactive)

SMILES | survival
Cc1cc(C)n2nc(-c3ccccc3)cc2n1 | 116% (inactive)
Cc1nn(-c2ccccc2)c2sc(C(=O)Nc3cccc(Cl)c3)cc12 | 5% (active)
Cc1ccc(CNC(=O)Cn2c(=O)ccc3cc(S(=O)(=O)N4CCC(C)CC4)ccc32)cc1 | 10% (active)
Cc1cccc(Cn2cccc2CNS(=O)(=O)c2ccccc2F)c1 | -4% (active)
CCOc1ccc(CNC(=O)CSc2c3c(nc4ccc(Cl)cc24)CCCC3)cc1 | 84% (inactive)
CCC(Sc1ccc2nnc(CCNS(=O)(=O)c3ccc(OC)cc3)n2n1)C(=O)OC (stereo unspecified) | 84% (inactive)
COc1ccc(OC)c(NC(=O)C2=C(C)C(=O)OC23CCN(C(C)C)CC3)c1 | 0% (active)
CC(=O)Nc1ccc(NC(=O)c2ccc3c(c2)NC(=O)c2ccccc2S3)cc1 | 138% (inactive)
CCN(C(=O)CSc1nc2ccccc2nc1Cc1ccc(F)cc1)c1cccc(C)c1 | 88% (inactive)
Cc1ccc(C2C(C(=O)/C=C/c3ccccc3)=C(O)C(=O)N2CCO)cc1 (stereo unspecified) | 99% (inactive)
COc1ccccc1CNC(=O)CSc1ncc2c(n1)-c1ccc(Cl)cc1N(Cc1ccccc1)S2(=O)=O | 0% (active)
CCc1ccc(C(=O)c2cn(CC(=O)Nc3ccc4c(c3)OCCO4)c3ccc(C)cc3c2=O)cc1 | 84% (inactive)
Cc1nc2ccc(S(=O)(=O)N(CC(=O)Nc3ccc(F)cc3F)Cc3ccccc3)cc2s1 | 88% (inactive)
CCOC(=O)c1cnc2ccc(OCC)cc2c1NCCc1ccc(OC)c(OC)c1 | 133% (inactive)
CCOC(=O)C(CC)n1nc(C)n2c(cc3occc32)c1=O (stereo unspecified) | 120% (inactive)
CCOC(=O)C1CCN(c2cc(C)nc3c(-c4ccccc4OC)c(C)nn23)CC1 | 82% (inactive)
CCN1c2ccccc2-c2nc(SCC(=O)Nc3cc(OC)cc(OC)c3)ncc2S1(=O)=O | 32% (inactive)
COc1ccccc1OC(C)C(=O)N1CCN(CCc2ccccn2)CC1 (stereo unspecified) | 82% (inactive)
O=C1CC(c2ccccc2)Sc2ccccc2N1Cc1ccc(F)cc1 (stereo unspecified) | 16% (active)
CC(C)(C)C(=O)Nc1ccc(-c2nc3ccc(NC(=O)C(C)(C)C)cc3[nH]2)cc1 | 148% (inactive)
Cc1cccc(NC(c2nnc(-c3ccccc3)o2)c2ccc(F)cc2Cl)c1C (stereo unspecified) | 55% (inactive)
COc1cccc(/C=C/c2nc(C#N)c(N3CCCCC3)o2)c1 | 67% (inactive)
CCOc1ccc(C2CC(=O)Nc3c2c(=O)[nH]c2ncnn32)cc1 (stereo unspecified) | 68% (inactive)
Cc1nc2nc[nH]n2c(=O)c1NS(=O)(=O)c1ccc(Br)cc1 | 84% (inactive)

SMILES | survival
CCOC(=O)c1ccc(N2C(=O)c3n[nH]c(C)c3C2c2ccc(CC)cc2)cc1 (stereo unspecified) | 82% (inactive)
Cc1ccc(NC(=O)CSc2nc3n[nH]c(C)c3c(=N)n2-c2cccc(C)c2)cc1 | -6% (active)
CCCCSc1nnc2n(-c3cccc(C)c3)c(=O)c3c4c(sc3n12)CCCC4 | -1% (active)
Cc1ccc(CNC(=O)CN2C(=O)C3CCCCN3c3ccc(C(=O)N4CCCC4)cc32)cc1 (stereo unspecified) | 81% (inactive)
CN(C)c1ccc(C(CNS(=O)(=O)c2ccc(F)cc2)N2CCOCC2)cc1 (stereo unspecified) | 83% (inactive)
Cc1cccc(NC(=O)C(=O)c2cc(C)n(-c3ccccc3)c2C)c1C | 79% (inactive)
CCOC(=O)c1c(NC(=O)c2cc(OCC)c(OCC)c(OCC)c2)sc2c1CCCCC2 | 83% (inactive)
Cc1cccc(-c2nc(CCNC(=O)c3ccco3)cs2)c1 | -6% (active)
CCOc1ccccc1N(C)C(=O)Cn1cnc2onc(-c3ccc(F)cc3)c2c1=O | 90% (inactive)
CC(C)c1cnc2c(c1SCC(=O)NC(C)(C)C)c(=O)n(C)c(=O)n2C | 80% (inactive)
Cc1ccc2[nH]cc(C(c3ccccc3)c3ccc(Cl)s3)c2c1 (stereo unspecified) | 18% (inactive)
O=S(=O)(c1ccc(Cl)cc1)c1nc(-c2cccs2)oc1N1CCCCC1 | 45% (inactive)
COc1ccccc1CCNC(=O)Cn1ccc2cc(S(=O)(=O)N3CCCCC3)ccc21 | 87% (inactive)
O=C(CSc1nc(=O)n(Cc2ccco2)c2c1CCC2)NCc1ccccc1 | 72% (inactive)
COc1cc(NC(=O)Cn2c(-c3ccccc3)cc(C(C)=O)c2C)cc(OC)c1 | 92% (inactive)
CCn1c(C(=O)NCc2cc(Br)ccc2OC)cc2oc3ccccc3c21 | 78% (inactive)
COc1cc(OC)cc(C(=O)Nc2ccc(S(=O)(=O)N3CCCCC3c3cccnc3)cc2)c1 (stereo unspecified) | 71% (inactive)
Cc1cc2ccccc2n1-c1ccc(C(=O)N2CCC(C(=O)NCc3ccc(Cl)cc3)CC2)s1 | 63% (inactive)
O=C(NCc1ccc(F)cc1)c1cc(-c2ccc(Cl)cc2)n[nH]1 | 94% (inactive)
CC(=O)Nc1ccc(/C=C/c2nc(-c3ccccc3O)n(-c3ccccc3)n2)cc1 | 86% (inactive)
Cc1ccc2cc(CN(CC3CCCO3)C(=O)C(F)(F)F)c3nnnn3c2c1C (stereo unspecified) | 115% (inactive)
Cc1ccc(-n2ncc(C(=O)NCCN3CCCC3)c2C2CCN(C(=O)OC(C)(C)C)CC2)cc1 | 153% (inactive)
CC(C)c1ccc(S(=O)(=O)Nc2ccc(O)c(Sc3nc4ccccc4s3)c2)cc1 | 0% (active)
CC(C)Cc1ccc(S(=O)(=O)Nc2cc3c(cc2N2CCOCC2)n(C)c(=O)c(=O)n3C)cc1 | 63% (inactive)

SMILES | survival
O=C(Nc1cccc(C(F)(F)F)c1)Nc1ccc2snnc2c1 | 29% (active)
COc1cccc(Nc2nc3ccc(C)cc3nc2-n2nc(C)cc2C)c1 | 82% (inactive)
Cc1cc(NC(=O)C(C)(C)Oc2ccc(Cl)cc2)cc(-c2nc3ncccc3o2)c1O | 92% (inactive)
CCOc1ccccc1C(=O)Nc1cc(-c2nc3cccnc3s2)ccc1C | 67% (inactive)
CC1=C(C(=O)OC2CCCC2)C(c2cccc(Cl)c2Cl)CC(=O)N1 (stereo unspecified) | 90% (inactive)
Cc1ccsc1CCN1C(=O)N(c2ccc(F)cc2)C(=O)C1CC(=O)Nc1ccccc1 (stereo unspecified) | 72% (inactive)
Clc1ncnc2sc3c(c12)CCCC3 | 108% (inactive)
Cc1c(C(=O)N(C)C)sc2c1c(=O)n(-c1ccccc1C(F)(F)F)c(=O)n2Cc1ccccc1C#N | 66% (inactive)
O=C(NCc1ccccc1)c1nc(S(=O)(=O)Cc2ccccc2)ncc1Cl | 42% (inactive)
Cc1ccc2nc(N3CCN(c4ccccc4F)CC3)c3nnnn3c2c1 | 76% (inactive)
CCCCc1nc2c(nnn2Cc2ccccc2)c(=O)[nH]1 | 104% (inactive)
Cc1ccc(-n2ncc(C(=O)NCc3cccs3)c2C2CCN(C(=O)OC(C)(C)C)CC2)cc1C | 90% (inactive)
CC(=O)Nc1ccc(OCC(O)CN2CCN(c3ccc(C)c(Cl)c3)CC2)cc1 (stereo unspecified) | 98% (inactive)
COc1ccc(-c2onc(C)c2C)cc1S(=O)(=O)N1CCc2ccccc21 | 1% (active)
O=C(c1ccc2c(c1)OCCO2)N(Cc1cccnc1)c1nc2c(Cl)cccc2s1 | 128% (inactive)
CCOC(=O)c1cnc2ccc(C)cc2c1NCCc1ccc(OC)c(OC)c1 | 117% (inactive)
COC(=O)c1ccc(Cn2c(SCc3ccccc3F)nc3ccncc32)cc1 | 74% (inactive)
CCOc1ccc(N(CC)C(=O)Cn2cnc3sc(C)c(S(=O)(=O)N4CCN(c5ncccn5)CC4)c3c2=O)cc1 | 78% (inactive)
Cc1cccc(N2CCN(c3ncnc4c3nc3n4CCCCC3)CC2C)c1 (stereo unspecified) | 75% (inactive)
Cc1cc(C(F)F)n2nc(C(=O)Nc3ccc(F)c(Cl)c3)nc2n1 | 83% (inactive)
CCCCN(CC)CCCNC(=O)c1c(C)oc2ncnc(N3CCOCC3)c12 | 14% (active)
O=C1C2=C(Nc3ncnn3C2c2ccccc2)c2ccccc21 (stereo unspecified) | 114% (inactive)
CC(C)(C)OC(=O)N1CCC(c2c(C(=O)NCCN3CCOCC3)cnn2-c2ccc(F)cc2)CC1 | 89% (inactive)
Cc1cccc(NC(=O)CSC2=Nc3ccccc3C3=NC(CC(=O)NCc4cccs4)C(=O)N23)c1 (stereo unspecified) | 81% (inactive)
